Where “and” joins values, the source holds several entries; their conditions need not be identical. Equal entries are not always repeated. In all, about 5,500 compounds went through this assay and about 2,000 (36%) were called active. About 18% were inconclusive and are not listed. Rule as the data show it: active = normalized growth mostly below about 0.91 (no sharp cut-off); inconclusive = no clear call, values can overlap the other calls; inactive = mostly above about 0.92. The list shows a part of the results.
Test: chemical genetic growth profiling, strain panel (AID 1159580);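 also: tested at 20 µM; growth read once vehicle control cultures reached saturation at 30 °C; 1 = growth at the plate median or of vehicle wells; lower values mean less growth of the strain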
Details: S. cerevisiae deletion strains, growth OD

Measured: normalized growth

CCN(CC)C(=O)N1CCN(C)CC1
inactive: locus YAL021C, strain ccr4, active compounds read low 0.984 | locus YAL026C, strain drs2, active compounds read low 0.967 | locus YAL030W, strain snc1, active compounds read low 0.967 | locus YBL061C, strain skt5, active compounds read low 0.976 | locus YBR009C, strain hhf1, active compounds read low 0.957 | locus YBR021W, strain FUR4, active compounds read low 0.974 | locus YBR023C, strain chs3, active compounds read low 0.981 | locus YBR171W, strain sec66, active compounds read low 0.99 | locus YBR229C, strain ROT2, active compounds read low 1.01 | locus YBR231C, strain swc5, active compounds read low 0.97 | locus YBR279W, strain paf1, active compounds read low 0.981 | locus YCL011C, strain gbp2, active compounds read low 0.971 | locus YCL016C, strain dcc1, active compounds read low 0.973 | locus YCL029C, strain bik1, active compounds read low 0.999 | locus YCL069W, strain vba3, active compounds read low 0.984 | locus YCR088W, strain abp1, active compounds read low 0.994 | locus YDL005C, strain med2, active compounds read low 0.963 | locus YDL035C, strain GPR1, active compounds read low 1.04 | locus YDL040C, strain nat1, active compounds read low 0.973 | locus YDL074C, strain BRE1, active compounds read low 1.03 | locus YDL101C, strain DUN1, active compounds read low 1.01 | locus YDL134C, strain PPH21, active compounds read low 1.04 | locus YDL185W, strain tfp1, active compounds read low 0.994 | locus YDL192W, strain arf1, active compounds read low 1 | locus YDR001C, strain nth1, active compounds read low 0.958 | locus YDR069C, strain doa4, active compounds read low 0.976 | locus YDR101C, strain arx1, active compounds read low 1 | locus YDR137W, strain rgp1, active compounds read low 0.917 | locus YDR150W, strain NUM1, active compounds read low 1.02 | locus YDR159W, strain sac3, active compounds read low 0.964 | locus YDR162C, strain NBP2, active compounds read low 1.02 | locus YDR195W, strain ref2 0.943 | locus YDR297W, strain sur2, active compounds read low 0.979 | locus YDR318W, strain mcm21, active compounds read low 1.01 | locus YDR334W, strain swr1, active compounds read low 0.982 | locus YDR335W, strain msn5, active compounds read low 0.95 | locus YDR388W, active compounds read low 1 | locus YDR392W, strain spt3, active compounds read low 0.956 | locus YDR502C, strain sam2, active compounds read low 1 | locus YEL003W, strain gim4, active compounds read low 0.965 | locus YEL037C, strain rad23, active compounds read low 0.978 | locus YEL061C, strain CIN8 (second series), active compounds read low 0.973 | locus YEL061C, strain CIN8, active compounds read low 1.01 | locus YER015W, strain faa2, active compounds read low 0.979 | locus YER016W, strain bim1, active compounds read low 0.94 | locus YER110C, active compounds read low 0.991 | locus YER111C, strain swi4, active compounds read low 0.969 | locus YER155C, strain BEM2 (second series), active compounds read low 0.984 | locus YER155C, strain BEM2, active compounds read low 1.01 | locus YER167W, strain BCK2, active compounds read low 1.01 | locus YFR010W, strain ubp6, active compounds read low 0.959 | locus YGL078C, strain dbp3, active compounds read low 0.997 | locus YGL086W, strain mad1, active compounds read low 1.02 | locus YGL167C, strain pmr1, active compounds read low 0.983 | locus YGL173C, strain kem1, active compounds read low 0.986 | locus YGL227W, strain vid30, active compounds read low 0.982 | locus YGL240W, strain doc1, active compounds read low 0.956 | locus YGL248W, strain PDE1, active compounds read low 1.01 | locus YGL253W, strain hxk2, active compounds read low 0.948 | locus YGR078C, strain PAC10, active compounds read low 1.02 | locus YGR135W, strain pre9, active compounds read low 0.996 | locus YGR252W, strain gcn5, active compounds read low 0.912 | locus YHR013C, strain ard1, active compounds read low 0.942 | locus YHR027C, strain rpn1, active compounds read low 0.971 | locus YHR030C, strain SLT2, active compounds read low 1.02 | locus YHR079C, strain IRE1 (second series), active compounds read low 0.993 | locus YHR079C, strain IRE1, active compounds read low 1.02 | locus YHR094C, strain hxt1, active compounds read low 1 | locus YHR129C, strain ARP1, active compounds read low 1.01 | locus YHR142W, strain chs7, active compounds read low 0.954 | locus YHR200W, strain rpn10, active compounds read low 1 | locus YIL066C, strain RNR3, active compounds read low 1.04 | locus YIL073C, strain SPO22, active compounds read low 1.02 | locus YIL125W, strain kgd1, active compounds read low 1 | locus YIR030C, strain dcg1, active compounds read low 1.01 | locus YJL092W, strain hpr5, active compounds read low 0.985 | locus YJL095W, strain BCK1 (second series), active compounds read low 0.965 | locus YJL095W, strain BCK1, active compounds read low 1 and 1.04 | locus YJL115W, strain asf1, active compounds read low 0.946 | locus YJL129C, strain trk1, active compounds read low 0.951 | locus YJL134W, strain LCB3, active compounds read low 1.01 | locus YJL154C, strain vps35, active compounds read low 0.983 | locus YJL164C, strain tpk1, active compounds read low 0.959 | locus YJL166W, strain qcr8, active compounds read low 0.999 | locus YJL168C, strain set2, active compounds read low 0.992 | locus YJL187C, strain SWE1 (second series), active compounds read low 1.01 | locus YJL187C, strain SWE1, active compounds read low 0.973 | locus YJR043C, strain POL32, active compounds read low 1.04 | locus YJR066W, strain TOR1, active compounds read low 0.965

Reference: PubChem BioAssay AID1159580 (chemical genetic matrix, 2015)
